MITF inh – inhibitors of human MITF; inhibition, % at 2.6 µM; O75030; actives 0.91% (n = 650,000); AlphaScreen MITF homodimerization, bead proximity signal; in the data active means inhibition above about 50%
TEAD-YAP inh – TEAD-YAP interaction inhibition; HEK-TIYL cells, TEAD-Gal4/YAP UAS-luciferase luminescence; inhibition, % at 9.12 µM; actives 1.4% (n = 640,000); AID 1259422; in the data active means inhibition above about 32%
FBW7 act – activators of human E3 ligase FBW7. Q969H0. AlphaScreen FBW7–phospho-cyclin E peptide binding, activator screen. normalized activity (activation), % at 26.1 µM. actives 0.13% (n = 650,000). AID 1259310; in the data active means normalized activity above about 1.9%;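 further: purified mutant Fbw7 with reduced substrate affinity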
Target sequence (Q969H0 whole entry, looked up): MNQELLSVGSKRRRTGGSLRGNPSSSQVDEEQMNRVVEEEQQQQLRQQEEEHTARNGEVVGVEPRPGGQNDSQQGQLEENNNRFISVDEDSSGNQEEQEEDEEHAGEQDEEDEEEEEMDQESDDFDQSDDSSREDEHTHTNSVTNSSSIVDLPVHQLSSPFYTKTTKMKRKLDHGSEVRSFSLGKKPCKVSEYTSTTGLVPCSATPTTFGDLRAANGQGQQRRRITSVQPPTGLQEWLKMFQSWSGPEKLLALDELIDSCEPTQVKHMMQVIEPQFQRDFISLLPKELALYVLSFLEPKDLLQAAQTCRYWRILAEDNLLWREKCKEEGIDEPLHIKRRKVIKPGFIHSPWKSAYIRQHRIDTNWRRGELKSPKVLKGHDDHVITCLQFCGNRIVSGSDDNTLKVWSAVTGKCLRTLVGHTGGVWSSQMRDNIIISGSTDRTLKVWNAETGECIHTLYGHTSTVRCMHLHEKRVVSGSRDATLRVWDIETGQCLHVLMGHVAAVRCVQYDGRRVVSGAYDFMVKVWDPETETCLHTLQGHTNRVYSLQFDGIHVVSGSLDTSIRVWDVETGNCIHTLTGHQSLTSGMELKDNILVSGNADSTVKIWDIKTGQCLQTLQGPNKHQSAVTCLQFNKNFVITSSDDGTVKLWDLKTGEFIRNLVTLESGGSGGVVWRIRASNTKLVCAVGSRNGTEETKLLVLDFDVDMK
GPR151 ag – activates the human receptor GPR151; PathHunter beta-arrestin GPR151 cells, luminescence; actives 1% (n = 650,000); activation, % at 11.2 µM; AID 1508602; in the data active means activation above about 4.9%
A number is an active result; – = inactive. Most compounds without a hit are left out; they make up all but 3.4% or so of the library.

SMILES | MITF inh | TEAD-YAP inh | FBW7 act | GPR151 ag
Cc1cc2nc(-c3cccc(N)c3)oc2cc1C | – | 35 | – | –
O=C(NCCn1cc(SCc2c(F)cccc2Cl)c2ccccc21)c1ccc(F)cc1 | – | – | – | –
CCN1/C(=C/c2cccc[n+]2C)Sc2ccccc21 | – | 46 | – | –
O=C(Nc1ccc2c(c1)CN(C(=O)Cn1cncn1)CC2)c1ccccc1Cl | – | 47 | – | –
COc1ccc(CCNC(=O)CN2CC(=O)N3CCCC3C2=O)cc1OC (centres undefined) | – | – | – | –
CCOC(=O)N1CCc2c(sc(NC(=O)c3cccc(Br)c3)c2C#N)C1 | – | 42 | – | –
Cc1nc2sccn2c1-c1csc(Nc2ccc(Br)cc2)n1 | – | 49 | – | –
Oc1ccc(/C=N/n2c(-c3ccncc3)n[nH]c2=S)cc1O | 63 | – | – | –
COC(=O)c1ccc(N2C(=O)CC(N3CCN(c4ccccn4)CC3)C2=O)cc1 (centres undefined) | – | – | – | –
Brc1cnc(NC2CCN(Cc3ccccc3)CC2)nc1 | – | 44 | – | –
Nc1ccccc1S(=O)(=O)NCC(=O)O | – | – | – | –
COC(=O)c1sc2nc(N)c(C#N)c(-c3ccc(Cl)cc3)c2c1N | – | – | – | –
COc1ccccc1C(=O)Nc1nc2ccc3sc(C)nc3c2s1 | – | 52 | – | –
O=C(CSc1cc(N2CCOCC2)ncn1)c1cccs1 | – | 73 | – | –
COc1cc2nc(Oc3ccccc3)nc(Nc3ccccc3)c2cc1OC | – | 38 | – | –
CCOC(=O)c1c(-c2ccccc2)oc2ccc(NS(=O)(=O)c3ccc(OCC)cc3)cc12 | – | 57 | – | –
CC(C)C(=O)Nc1nc2ccc(F)cc2s1 | – | – | – | –
OCCCNc1cc(-c2ccccc2)nc(-c2ccccn2)n1 | – | 78 | – | –
COc1ccc(C(=O)Nc2ccnn2C2CCN(Cc3ccon3)CC2)cc1 | – | – | – | –
Cc1ccc(-n2c(SCC(=O)NCc3ccco3)nc3n[nH]c(C)c3c2=N)cc1C | – | 56 | – | –
O=C(/C=C/c1cccs1)Nc1ccc(Cl)c2ncsc12 | – | 87 | – | –
O=C(Nc1ccc(Oc2ccccc2)cc1)c1ccc(F)c([N+](=O)[O-])c1 | – | 57 | – | –
Cc1cc(C=C2C(=O)c3ccccc3C2=O)c(C)n1-c1ccc(S(N)(=O)=O)cc1 | – | – | – | –
Cc1n[nH]c(C)c1CCN(C)Cc1c(C(=O)N2CCCCCCC2)nc2sccn12 | – | – | – | –
CC(C)n1cnc2c(NCc3nc4ccccc4[nH]3)nc(N3CCN(c4ccccn4)CC3)nc21 | – | 72 | – | –
SMILES | MITF inh | TEAD-YAP inh | FBW7 act | GPR151 ag
Cc1c(NC(=O)C(C)OC(=O)c2cc3ccccc3cc2O)c(=O)n(-c2ccccc2)n1C (centres undefined) | – | – | – | –
Cc1ccnc(Nc2nc(-c3cccs3)cs2)c1 | – | – | – | –
CC(=O)Nc1ccc(Nc2nc(Nc3ccc4ncccc4c3)nc3c2ncn3-c2ccsc2)cc1 | – | – | – | –
COc1ccc(S(=O)(=O)N2CCCC(N3CCOCC3)C2)c(OC)c1 (centres undefined) | – | – | – | –
CCN1/C(=C/c2cccc[n+]2C)Sc2ccc(C)cc21 | – | 52 | – | –
CCOC(=O)c1cc(NC(=O)Cn2cc(C=O)c3ccccc32)ccc1Cl | – | 35.2 | – | –
COc1cc(Nc2nc(Nc3cc(OC)c(OC)c(OC)c3)c3ncn(Cc4ccc(C(F)(F)F)cc4)c3n2)cc(OC)c1OC | – | – | – | –
COc1cc(NC(=S)N2CCN(c3ncccn3)CC2)c(OC)cc1Cl | – | – | – | –
CC(NC(=O)C1(c2ccc(Cl)cc2)CC1)c1nc(-c2cccnc2)n[nH]1 (centres undefined) | – | – | – | –
COc1ccc2nc3c(cc2c1)c(N)nn3C(=O)c1ccc(F)cc1 | – | 36 | – | –
COc1ccc(/C=C/C(=O)Nc2nc(-c3ccc(F)cc3)cs2)cc1OC | – | 57.2 | – | –
CC(C)C(NC(=O)CN(c1ccc(Br)cc1)S(C)(=O)=O)C(C)C | – | – | – | –
COc1ccc(CCNc2cc(C)nc(Nc3cc(OC)c(OC)c(OC)c3)n2)cc1 | – | 36 | – | –
COC(=O)c1ccc2c(=O)n(Nc3nc4ccccc4s3)c(=S)[nH]c2c1 | – | – | – | –
Oc1c(CN2CCCCC2)ccc2cccnc12 | 105 | 46 | – | –
COc1cc(/C=C/C(=O)Nc2ccc(S(=O)(=O)N3CCCCC3c3cccnc3)cc2)cc(OC)c1OC (centres undefined) | – | 56 | – | –
CCCNc1nc(-c2ccc(N3CCN(C)CC3)cc2)nc2c1ncn2-c1ccsc1 | – | – | – | –
Nc1ncc(Cc2ccccc2)s1 | – | – | – | –
CC1(C)Cc2cccc(OCCCS(=O)(=O)NC3CC3)c2O1 | – | – | – | –
O=C1C=CC(=O)N1CCCCCCN1C(=O)C=CC1=O | – | 40.7 | – | –
Cc1cc(S(=O)(=O)N2CCCCC2CCNC(=O)NC(C)(C)C)ccc1F (centres undefined) | – | – | – | –
COC(=O)CCC(=O)Nc1ccc(-c2nc3ccc(C)cc3s2)cc1 | – | 72 | – | –
CCN(C(=O)c1cn(CC(C)C)c(=O)c2cc(OC)c(OC)cc12)c1ccc(F)cc1 | – | – | – | –
CC1(C)CCN2CCC(C)(C)c3c(O)ccc1c32 | – | 38 | – | –
COc1ccc(-c2nc(NCc3nc4ccccc4[nH]3)c3ncn(C(C)C)c3n2)cn1 | – | 48 | – | –
SMILES | MITF inh | TEAD-YAP inh | FBW7 act | GPR151 ag
COc1cc(C=O)ccc1OCc1nnnn1-c1ccccc1 | – | – | 2.0 | –
COc1ccc(/C=C2/C(=O)NC(=O)N(Cc3ccccc3)C2=O)cc1OC | – | – | – | –
COc1cc2nc(Oc3ccccc3)nc(Nc3ccc(N4CCOCC4)cc3)c2cc1OC | – | 42 | – | –
Cc1ccc2c(C)nc(N3CCCC(NCC4COc5ccccc5O4)CC3)nc2c1 (centres undefined) | – | – | 1.9 | –
COc1cc(/C=C/C(=O)c2ccc(F)cc2)cc(OC)c1OC | – | – | – | –
COc1ccccc1N1CCN(c2ncc(C(=O)N3CCN(C)CC3)c3ccccc23)CC1 | – | 35 | – | –
Cc1cccc(NC(=O)C(=O)NC2CCCCCC2)c1 | – | – | – | –
c1ccc(CN2CCC(N3CCN(C4CCCCCC4)CC3)CC2)cc1 | – | – | – | –
C=CCn1c(COc2cc(C)ccc2C(C)C)nc2ccccc21 | – | – | – | –
CC(=O)c1cccc(NC(=O)COc2ccc(C(C)(C)CC(C)(C)C)cc2)c1 | – | – | – | –
Oc1ccc(-c2cnc(-c3ccc(O)cc3)nc2)cc1 | – | 95.1 | – | –
CC(CCc1ccccc1)Nc1ncnc2sccc12 (centres undefined) | – | 51.5 | – | –
O=C(CCc1ccccc1)Nc1nnc(-c2ccccc2)s1 | – | – | – | –
COc1ccc(S(=O)(=O)N2CCCC(C(=O)Nc3c4c(nn3C)CCC4)C2)cc1 (centres undefined) | – | – | – | –
CCCCCNC(=O)c1cc(S(=O)(=O)N(CC)CC)ccc1F | – | – | – | –
COC(=O)C(C)OC(=O)c1ccc(Cl)c([N+](=O)[O-])c1 (centres undefined) | – | – | 3.0 | –

Screening data from PubChem.
